MCF10A rereplic: A quantitative high throughput screen for small molecules that induce DNA re-replication in MCF 10a normal breast cells | MCF 10A DNA re-replication, Hoechst nuclear intensity, 48 h | Potency, µM (series often up to 46.1 µM), usual class: activators | 350,000 compounds, 2.9% hits; further: nearly all actives have a fitted effect of over 50% in size
SW480 rereplic: A quantitative high throughput screen for small molecules that induce DNA re-replication in SW480 colon adenocarcinoma cells; SW480 DNA re-replication, Hoechst DNA content imaging, 48 h; Potency, µM (highest dose often 46.1 µM), most hits filed as activators; 340,000 compounds, 1.8% hits; AID 624297, 2012; further: nearly all actives have a fitted effect of over 55% in size
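Cells (250 per well) received 23 nL compound or DMSO by pin tool and were kept 48 hr at 37 C, 5% CO2. Nuclei were then stained with Hoechst for 40 min and scanned for DNA content.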
12-LOX inh: Primary qHTS assay for inhibitors of human arachidonate 12S-lipoxygenase (ALOX12): Round 2 | Potency, µM (highest dose often 108 µM), hits mostly inhibitors | 580,000 compounds, 1.1% hits | purified 12hLO, xylenol orange hydroperoxide absorbance
Target sequence (P18054 whole entry, looked up): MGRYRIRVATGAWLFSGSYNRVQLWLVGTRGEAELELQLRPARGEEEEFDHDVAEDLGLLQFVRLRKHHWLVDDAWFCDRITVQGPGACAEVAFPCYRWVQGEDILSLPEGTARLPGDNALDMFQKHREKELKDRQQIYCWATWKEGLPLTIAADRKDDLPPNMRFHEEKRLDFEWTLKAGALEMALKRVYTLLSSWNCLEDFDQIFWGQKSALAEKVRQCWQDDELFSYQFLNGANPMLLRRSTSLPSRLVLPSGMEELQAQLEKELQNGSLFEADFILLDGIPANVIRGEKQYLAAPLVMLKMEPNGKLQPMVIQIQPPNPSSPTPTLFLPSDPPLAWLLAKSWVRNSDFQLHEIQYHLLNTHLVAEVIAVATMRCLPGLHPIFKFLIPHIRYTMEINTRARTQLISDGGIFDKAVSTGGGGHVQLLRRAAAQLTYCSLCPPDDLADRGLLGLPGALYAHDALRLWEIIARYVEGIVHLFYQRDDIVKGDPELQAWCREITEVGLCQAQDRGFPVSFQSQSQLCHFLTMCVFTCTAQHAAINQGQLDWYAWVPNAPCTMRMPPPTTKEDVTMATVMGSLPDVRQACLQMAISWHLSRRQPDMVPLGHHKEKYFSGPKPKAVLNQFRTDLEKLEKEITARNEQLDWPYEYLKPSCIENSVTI
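Hydroperoxide product was detected by ferrous iron/xylenol orange as the 573 to 405 nm absorbance ratio. Arachidonic acid at 40 uM (final) was turned over for 30 min at room temperature by 150 nM human 12hLO, pH 7.0 Hepes buffer, after 15 min compound preincubation.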
PINK1 modulator: A Quantitative High throughput Screen to Identify Chemical Modulators of PINK1 Expression. PINK1 immunofluorescence, high-content cytometry, 24 h. Potency, µM (titrated, usually from 76.6 µM), usual class: activators. 410,000 compounds, 0.2% hits. AID 624263, 2012; active means well fitted activation curve with a large enough effect; inconclusive means small, poorly fitted or top-dose-only effect; cell line not stated here; further: nearly all actives have a fitted effect of over 65% in size
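Readout is PINK1 immunofluorescence, quantified alongside mitochondrial, cell and nuclear markers by laser-scanning microplate cytometry. Cells from a stable line were exposed to compound titrations (5 concentrations) for 24 hours, with CCCP controls.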
KB-3-1 tox: qHTS assay for MDR1-selective chemotherapeutics: Primary screen using the parental adenocarcinoma cell KB-3-1; AID 1347075, 2019; Potency, µM (highest dose often 46.1 µM), most hits filed as cytotoxic; KB-3-1 viability, CellTiter-Glo ATP luminescence, 72 h; 400,000 compounds, 1.4% hits; further: nearly all actives have a fitted effect of over 60% in size
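Parental KB-3-1 viability, qHTS format: 72 h compound exposure, 37 °C; CellTiter-Glo; media-only wells and DMSO plates as controls; concentration-effect fits on corrected data.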
KB-V1 cytotox: qHTS assay for MDR1-selective chemotherapeutics: Primary screen using the drug-selected MDR subline cells KB-V1; KB-V1 MDR cells viability, CellTiter-Glo, 72 h; Potency, µM (doses to about 46.1 µM), actives largely listed as cytotoxic; 400,000 compounds, 3.4% hits; AID 1347076, 2019; further: nearly all actives have a fitted effect of over 60% in size
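Following 72 h at 37 degrees C with compound, KB-V1 cell viability was read by CellTiter-Glo luminescence, medium being phenol-red-free DMEM plus 10% FBS; concentration-response parameters came from normalized, curve-fitted qHTS data.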
A number is an active result; n = inactive; u = inconclusive; x = not tested or not shown; [ ] = another dose, or the depositor's remark. This is a sample that favours compounds with a hit; in the whole collection about 5.8% have one here. Unless noted, the call rests on the fitted dose curve; in most records, active means well fitted curve in the direction sought with a large enough effect; inconclusive means small, poorly fitted or top-dose-only effect, or another doubt; inactive means no such curve, though single readings can be large; an effect the other way counts as inactive or inconclusive.

SMILES	MCF10A rereplic	SW480 rereplic	12-LOX inh	PINK1 modulator	KB-3-1 tox	KB-V1 cytotox
C/C(=N\NC(=O)COc1ccc(C)cc1Br)c1cc([N+](=O)[O-])cs1	8.2µM	9.2µM	n	n	21µM	u
Cc1ccc(/C=C2\C(=O)ON=C2c2ccccc2)o1	n	n	u	n	n	n
Cc1ccc(NC(=O)CN(C)C(=O)c2cc(-c3ccco3)nc3ccccc23)cc1	u	n	7.1µM	n	n	n
O=C(CSc1nc2ccccc2c(=O)n1Cc1ccccc1)Nc1ccc(Br)cc1C(=O)O	23µM	n	u	n	n	n
O=C(Nc1ccccc1)Nc1ccccc1Br	n	n	11.2µM	n	u	u
COCC(=O)NC[C@@H]1C=C(C)[C@H](Cc2nc3ccc(F)cc3[nH]2)C[C@H]1C(C)C	x	x	n	x	x	x
CC1CCCN(C(C(=O)NC2CCCCC2)c2cc3c(cc2[N+](=O)[O-])OCO3)C1 (centres undefined)	n	n	n	n	u	8.2µM
O=C(CSc1nnc(-c2ccncc2)n1CC(F)(F)F)NCC1CC1	x	x	n	x	x	x
Cc1cc(=O)oc(C)c1C(=O)Nc1cc(C(F)(F)F)cc(C(F)(F)F)c1	x	x	n	x	x	x
CCc1ccc(-c2nc(CN3CCC(C(=O)N4CCN(c5ccccc5)CC4)CC3)c(C)o2)cc1	u	u	u	n	n	8.2µM
CCOc1ccc(-c2noc(CSc3nnc(Cc4ccccc4)n3-c3cccc(C)c3)n2)cc1	x	x	n	u	n	u
O=C(OCc1cccc(F)c1)c1ccc(C2Nc3ccccc3S(=O)(=O)N2)cc1 (centres undefined)	x	x	n	x	x	x
Cc1c(Cc2ccccc2)c(=O)oc2c(O)c(O)ccc12	20.6µM	u	3.98µM	n	u	n
COC(=O)COc1nc(-c2ccco2)c2c(c1C#N)CCC2	x	x	n	x	x	x
CCCCCN(C(=O)CCC(=O)OCc1ccc(C(C)C)cc1)c1c(N)n(CCCC)c(=O)[nH]c1=O	23.1µM	n	n	n	n	n
O=C(/C=C/c1ccccc1)c1ccccn1	18µM	u	n	n	n	n
Cc1ccc(CN(C(=O)c2ccccc2)c2ccccn2)o1	x	x	n	n	n	n
O=C(Nc1ccc(Br)cc1)c1cc2ccccn2n1	n	n	n	n	u	n
O=C(/C=C/c1cccs1)OCC(=O)c1ccc2c(c1)-c1ccccc1C2	x	x	n	x	x	x
CN(Cc1ccco1)C(=O)CCc1ncc(-c2c(F)cccc2F)o1	x	x	n	x	x	x
C=Cc1ccc(Cn2c(C(=O)O)c(CNCc3cccs3)c3ccc(C)cc32)cc1	x	x	u	n	n	n
O=c1c2cnn(-c3ccccc3)c2nc(-c2ccco2)n1-c1ccccc1	u	n	n	n	15µM	5.2µM
Cc1ccc(CNC(=O)c2ccc3c(=O)n(CC4CCCO4)c(=S)[nH]c3c2)cc1 (centres undefined)	u	n	n	n	n	16µM
O=C(CSc1nnc(-c2ccccc2)c(-c2ccccc2)n1)N1CCOCC1	n	n[9.22 µM]	n	n	n	n
COc1ccc(-n2nnnc2-c2ccccc2)cc1	n	n	n	n	6.5µM	9.2µM
SMILES	MCF10A rereplic	SW480 rereplic	12-LOX inh	PINK1 modulator	KB-3-1 tox	KB-V1 cytotox
O=C(O)c1cnc(/C=C/c2cc(Cl)c3c(c2)OCCCO3)s1	x	x	n	x	x	x
Cc1cc(C)cc(NC(=O)c2cc(-c3ccncc3)nc3ccccc23)c1	x	x	n	x	x	x
CN(CC(=O)Nc1ccc(S(=O)(=O)N2CCCC2)cc1)CC(=O)Nc1ccc(F)c(F)c1F	n	n	n	n	n	u
CN(C)c1ccc(C(=S)N2CCCCCC2)cc1	n	n	39.8µM	n	n	n
Cc1cccc(NS(=O)(=O)c2ccc3[nH]c(=O)cc(C(=O)OC(C)C(=O)Nc4ccc([N+](=O)[O-])cc4)c3c2)c1 (centres undefined)	n	n	n	n	n	n
COC(=O)Cn1c(=O)c2c(nc(-n3nc(C)cc3C)n2Cc2ccc(F)cc2)n(C)c1=O	x	x	n	x	x	x
CCC(=O)N1CCN(c2nc3c(s2)CC(C(=O)Nc2ccc(OC)cc2)CC3)CC1 (centres undefined)	x	x	n	x	x	x
O=C(/C=C/c1ccco1)Nc1sc2c(c1C(=O)O)CCC2	n	n	u	n	n	n
N#Cc1ccc(/C=C/C(=O)N2CCCCC2c2ccc(C(F)(F)F)cc2)cc1 (centres undefined)	x	x	n	x	x	x
C[N+](C)(C)c1ccc(/C=C/c2ccnc3ccccc23)cc1	x	x	x	32µM	18µM	u
COc1ccc(OC)c(NS(=O)(=O)c2ccc(N3CCCC3=O)cc2)c1	u	0.82µM	n	n	0.82µM	2.06µM
CCc1cc(=O)n(CC(=O)Nc2cccc(SC)c2)c(N2CCOCC2)n1	x	x	n	x	x	x
CCc1ccc(OCc2n[nH]c(=S)n2Cc2ccccc2)cc1	n	n	u	n	n	n
CCOC(=O)c1cc(NC(=O)C2CCCO2)cc(C(=O)OCC)c1 (centres undefined)	n	n	n	n	n	13µM
CC(Oc1ccc(F)cc1)C(=O)Nc1nc(-c2ccccn2)cs1 (centres undefined)	3.3µM	n	n	n	u	n
CCOC(=O)c1ccc(NC(=O)COc2ccc(CNCCO)cc2OCC)cc1	n	n	n	n	n	n
COCCCN1C(=O)C(=O)/C(=C(/O)c2ccc(C)cc2)C1c1ccccc1 (centres undefined)	n	n	7.08µM	n	n	n
S=C1NC(c2ccccc2)=NCN1c1ccc(Cl)cc1	n	n	u	n	n	n
O=C(Nc1nc2ccc(S(=O)(=O)N3CCCCC3)cc2s1)C1CCCO1 (centres undefined)	n	u	n	n	u	n
CC(Sc1nnc(-c2cccs2)n1-c1ccccc1)C(=O)NCc1ccc2c(c1)OCO2 (centres undefined)	n	n	u	n	n	8.2µM
COc1ccccc1NC(=O)c1cc(-c2ccco2)nc2ccccc12	x	x	16µM	x	x	x
CC1CCN(C(=O)CCc2ncc(-c3c(F)cccc3F)o2)CC1	x	x	n	x	x	x
O=C1c2oc3ccc(F)cc3c(=O)c2C(c2ccccc2)N1CC1CCCO1 (centres undefined)	n	n	n	n	n	8.2µM
CCc1ccc(C(=O)COC(=O)Cc2cccc3ccccc23)cc1	x	x	n	x	x	x
CCC(=O)Nc1cc(-c2nc3ccccc3o2)ccc1Cl	x	x	n	x	x	x
SMILES	MCF10A rereplic	SW480 rereplic	12-LOX inh	PINK1 modulator	KB-3-1 tox	KB-V1 cytotox
COC(=O)c1c(-c2ccc(OC)cc2)sc2ccc(N3CCOCC3)cc12	n	n	n	n	14.6µM	n
CCC(=O)Nc1cc2[nH]c(=O)cc(C)c2cc1C	0.65µM	n	n	n	n	n
Cc1cccc(OCc2nnc(SCC(=O)Nc3ccc(C)cc3C)o2)c1	x	x	35µM	n	n	u
Cc1cccc(C(=O)C(C)C(=O)c2cccc(C)c2)c1	x	x	n	x	x	x
CC[C@H](C)C1OC(=O)[C@@H](C)[C@@H](CC)NC(=O)[C@H](C)N(C)C(=O)C(C)(C)C(=O)C(C)NC(=O)[C@H](Cc2ccc(OC)cc2)N(C)C(=O)[C@H](C(C)C)N(C)C(=O)CNC(=O)[C@H](CC(C)C)N(C)C(=O)CNC1=O (some centres undefined)	x	x	x	u	0.21µM	n
O=c1c2ccccc2c(-c2ccc(O)cc2)nn1-c1cccc(C(F)(F)F)c1	u	u	n	n	u	13µM
